From PubChem BioAssay (Tox21) come the findings set out here.

The source made the active and inactive calls. A call without a number means that no potency is given here. The call rests on the fitted dose curve.
Potency means the concentration at half of the fitted maximal effect.

Acetylcholinesterase (Homo sapiens), sequence (P22303 whole entry, looked up): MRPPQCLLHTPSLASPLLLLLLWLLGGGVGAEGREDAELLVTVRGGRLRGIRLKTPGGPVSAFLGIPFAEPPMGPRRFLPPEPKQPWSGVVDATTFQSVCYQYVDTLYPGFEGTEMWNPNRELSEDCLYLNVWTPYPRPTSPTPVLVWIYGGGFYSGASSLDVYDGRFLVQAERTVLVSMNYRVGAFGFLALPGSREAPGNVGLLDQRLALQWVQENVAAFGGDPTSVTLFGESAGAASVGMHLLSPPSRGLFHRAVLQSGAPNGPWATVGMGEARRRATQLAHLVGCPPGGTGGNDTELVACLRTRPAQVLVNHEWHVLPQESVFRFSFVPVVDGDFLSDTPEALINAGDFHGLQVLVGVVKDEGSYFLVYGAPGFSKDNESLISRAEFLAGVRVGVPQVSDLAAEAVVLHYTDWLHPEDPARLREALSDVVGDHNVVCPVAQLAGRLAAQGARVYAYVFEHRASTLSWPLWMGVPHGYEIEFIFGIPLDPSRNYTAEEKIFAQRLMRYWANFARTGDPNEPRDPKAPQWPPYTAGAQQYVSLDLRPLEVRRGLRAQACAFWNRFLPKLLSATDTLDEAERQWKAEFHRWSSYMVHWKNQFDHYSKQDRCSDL

In the experiment the target is Acetylcholinesterase (Homo sapiens) (UniProt P22303). Put plainly: Acetylcholinesterase (AChE) small molecule antagonists: enzyme-based qHTS assay with human liver microsomes (AID 1347399). Further: nearly all actives have a fitted effect of over 60% in size. The following applies: Potency: qHTS inhibition; series mostly up to 115 µM. From the text:
National Center for Advancing Translational Sciences [NCATS]
Division of Preclinical Innovation [DPI]
U.S. Environmental Protection Agency [EPA]
National Institutes of Environmental Health Sciences [NIEHS]
National Toxicology Program [NTP]
U.S. Food and Drug Administration [FDA]
Acetylcholinesterase (AChE) is the primary cholinesterase in the body that hydrolyzes a key neurotransmitter, acetylcholine. Inhibition of AChE activity can lead to neurotoxicity. The known inhibitors include organophosphorous pesticides (OP), chemical warfare agents, drugs, and various phytochemicals. Some compounds like OP compounds may need metabolic activation to be active AChE inhibitors. The cytochrome P450 (CYP) superfamily in the human microsomes is responsible for the metabolism of various endogenous and exogenous compounds.
An enzyme-based assay with the recombinant human AChE, human liver microsomes and Amplite Colormetric acetylcholinesterase assay kit (AAT Bioquest, Sunnyvale, CA) was used to evaluate compounds in the Tox21 10K library that need metabolic activation for AChE inhibition. The assay uses 5, 5-dithiobis-(2-nitrobenzoic acid) (DTNB) to quantify the thiocholine produced from the hydrolysis of acetylthiocholine by AChE.
Tox21 Assay Protocol Summary:
For the enzyme-based AChE assay with microsomes addition, a mixture of human AChE (50 mU/mL) and human liver microsomes (0.25 mg/mL, final concentration) in 3 uL/well was dispensed into black, clear-bottom 1536-well plates using a Multidrop Combi dispenser (Thermo Scientific, MA). Then, 23 nL of compound or DMSO (vehicle control) was transferred into the assay plates by a Pintool Station (Wako Automation, CA). Following compound addition, 1 uL of NADPH (0.25 mg/mL, final concentration) was transferred to the assay plate by a Flying Reagent Dispenser (Beckman Coulter, CA). The plates were incubated for 30 min at 37 C and 5% CO2, followed by the addition of 4 uL of colorimetric detection cocktail solution (DTNB, acetylthiocholine) into each well using a Flying Reagent Dispenser (Beckman Coulter, CA) and then 10 min incubation at room temperature.
A general note: qHTS replaces the single test concentration by a dilution series.
As for `CCC(Cl)[N+](=O)[O-]` (stereo not given), the Potency entry was “inactive”. Same read-out and setting: with `CC(N)=S` the entry was “inactive”.

As to `O=C1c2ccccc2C(=O)c2ccccc21`, the activity change, negative = inhibition is -1.34% [at 23.6 µM] (inactive). Regarding `CNCC(=O)c1ccc(O)c(O)c1`, the Potency result is “inactive”. As to `CCOC(=O)CP(=O)(OCC)OCC`, the Potency result is “inactive”.

As to `Cc1cccc(C#N)c1`, the Potency result is “inactive”. As for `CCCCc1c(C)nc(NCC)[nH]c1=O`, the Potency entry was “inactive”. Still for that read-out and setting: for `COC(=O)C(C)Oc1ccc(Oc2ccc(Cl)cc2Cl)cc1` (stereo not given) the value was “inactive”.

Take `CCN(CC)c1nc(C)cc(OP(=S)(OC)OC)n1`: the Potency result is “inactive”. Still for that read-out and setting: for `COP(N)(=S)Oc1ccccc1C(=O)OC(C)C` (stereo not given) the value was 2830 nM (active); for `CCOC(=O)C(c1c(O)c2ccccc2oc1=O)c1c(O)c2ccccc2oc1=O`, “inactive”; for `Nc1ccccc1Cl`, “inactive”. As to `CN1C[C@@H](NS(=O)(=O)N(C)C)C[C@@H]2c3cccc4c3c(cn4C)C[C@H]21`, the Potency entry is “inactive”. On the same count and under the same terms, for `COc1cccc(C(=O)NN(C(=O)c2cc(C)cc(C)c2)C(C)(C)C)c1C` the value was “inactive”. For `Nc1c(Br)cc([N+](=O)[O-])cc1[N+](=O)[O-]`, the Potency entry was “inactive”. For `[O]=[Cd]`, the Potency result was “inactive”. `OCCBr`: the Potency result was “inactive”. Take `O=[N+]([O-])c1cccc(O)c1`: the Potency result was “inactive”.

Take `CN1CCC(N(Cc2ccccc2)c2ccccc2)CC1`: the Potency result was “inactive”. Consider `CCOP(=S)(OCC)Oc1cc(-c2ccccc2)on1`, for which the Potency was 3170 nM (active). Still for that read-out and setting: with `COc1ncc(F)c2nc(S(=O)(=O)Nc3c(F)cccc3F)nn12` the entry was “inactive”.

With `O=C(Cc1ccccc1)OCc1ccccc1`, the Potency entry was “inactive”. `CC1=NNC(=O)N(/N=C/c2cccnc2)C1`: the Potency result was “inactive”. Same read-out and setting: for `[As]#[In]` the value was “inactive”; for `Nc1cc(Cl)ccc1O`, “inactive”. On to `CC(C)(C)C(=O)C(Oc1ccc(Cl)cc1)n1cncn1` (stereo not given), for which the Potency entry is “inactive”. Take `CC(C)[N+](=O)[O-]`: the Potency result is “inactive”. Take `O=c1oc2ccccc2c(O)c1C1CCCc2ccccc21` (stereo not given): the Potency entry is “inactive”.

In the case of `CN(N=O)C(N)=O`, the Potency entry was “inactive”. With `CNC(=O)N(C)c1nc2ccccc2s1`, the Potency entry was “inactive”.

As for `CCOC(=O)/C=C(C)/C=C/C[C@@H](C)CCCC(C)C`, the Potency result was “inactive”. Regarding `CC1(C)COP(Oc2ccccc2)OC1`, the Potency result was “inactive”. Regarding `Nc1n[nH]c(N)n1`, the Potency entry was “inactive”.

As for `Clc1ccccc1N1CCNCC1`, the Potency entry was “inactive”. Still for that read-out and setting: for `C[C@@H]1CN(C2CCC(C#N)(c3ccc(F)cc3)CC2)CC[C@]1(C(=O)O)c1ccccc1` (stereo not given in full) the value was “inactive”; for `C[C@H]1CCC[C@H](O)CCCCCc2cc(O)cc(O)c2C(=O)O1`, “inactive”. `CCN(CC)C(=O)[C@@H]1C=C2c3cccc4[nH]cc(c34)C[C@H]2N(C)C1`: the Potency result is “inactive”.

On to `CNNC`, for which the Potency result was “inactive”. Still for that read-out and setting: with `Cc1ccccc1CO[C@@H]1C[C@@]2(C(C)C)CC[C@]1(C)O2` the entry was “inactive”; with `CN1CCC(O)(c2ccc(F)cc2)C(C(=O)c2ccc(F)cc2)C1` (stereo not given), “inactive”.
